Test results taken from the supplement of paper PMC3334620.
In all, about 33,000 sequences were measured (“E-score (-0.5 to 0.5)”: median about -0.017, highest 2% from about 0.3 on). This is one part of a sample in which the highest values are shown more often than they occur.

target: T1, Sut1 (UniProt P53032); test: PBM E-score (8-mer binding enrichment) (E-score (-0.5 to 0.5)); higher = stronger / more preferred TF binding; conditions: protein concentration: 200 nM; construct: GST-full length
T1 sequence: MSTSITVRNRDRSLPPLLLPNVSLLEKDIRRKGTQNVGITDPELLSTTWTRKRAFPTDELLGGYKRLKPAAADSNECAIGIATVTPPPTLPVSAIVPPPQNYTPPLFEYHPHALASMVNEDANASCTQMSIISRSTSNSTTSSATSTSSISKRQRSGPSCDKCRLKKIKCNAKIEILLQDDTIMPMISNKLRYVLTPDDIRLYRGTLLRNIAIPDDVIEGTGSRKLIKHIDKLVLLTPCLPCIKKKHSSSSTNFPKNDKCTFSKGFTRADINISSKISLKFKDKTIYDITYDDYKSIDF
How it was run: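 Yeast transcription factors, full-length or as DNA-binding domains, were expressed with a GST tag using PURExpress in vitro transcription/translation. At about 100-200 nM they were applied to universal all-10-mer Agilent arrays, double-stranded by primer extension on fresh or once-stripped slides. Fluorescent anti-GST detected bound protein, and masliner normalised the scans. E-scores for ungapped eight-base words, pooled with reverse complements, came from the Universal PBM Analysis Suite.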

Sequence	PBM E-score
CTGAGCGA	-0.162
AATTGAAT	0.314
AGGTGTGG	-0.0561
GGAACTCA	-0.0534
GCAGCAGA	-0.175
ATTTCCGC	0.156
GGCCGGAC	0.302
CAACGGAG	0.399
CAGCTCCC	-0.181
CCACCGGG	-0.0405
AGTTTAAT	0.069
CAGTCCCG	-0.0578
ATCCGGCG	-0.00912
CAGTACGA	-0.0772
AAATTCCG	0.337
GAAACTAA	0.00617
GGACATCA	0.3
CCCGATCA	-0.133
ACGGAGAA	0.362
ATCGGACG	0.0416
ATTTTATG	0.13
GGTTAACA	0.0261
GCGTCTAA	-0.155
ACCCTTAC	-0.129
AAGGCCAG	-0.00339

Sequence	PBM E-score
GTAATTAA	0.161
ACCAACCG	0.0755
CGATCTCA	-0.0333
CGGTCAAG	-0.09
CCTCCGCA	-0.205
ACTTGAAC	0.157
ATTCCGCC	0.214
GCATTATA	0.118
GTCGCAAA	0.131
GATACGCA	-0.141
CAACAGTC	0.0186
AGGTCCGG	0.461
CTCCCGAA	-0.0868
CTTTTCTC	0.107
CCGGAAAG	0.276
ATAGGTCA	0.0286
CCGGAGCC	0.396
AGGCCATC	-0.149
CCCAAACC	-0.0698
AATTAATT	0.206
ACCGGGAA	0.145
AGCGTCAT	-0.0756
AGACCGGA	0.277
CCAGGATC	-0.201
ACACTAGA	0.0902

Sequence	PBM E-score
TGAGTAAA	0.0705
AAATTAAT	0.292
GCGGAGCC	0.113
CCCGGAAC	0.129
ACTTCTCA	-0.033
ACACAGAT	0.00624
CTTATTTA	0.101
ACACCGGT	0.0191
GGCCGGTA	0.0132
GATCGGAA	0.159
ATTCTATA	0.16
CTCTAAAG	-0.0246
CATCGGAA	0.269
ACAATTTC	0.0702
GAATATGA	0.0941
AAAGTCAG	0.00828
ACGTCCGC	-0.121
TCCGGCAA	0.33
ACTCGCTA	0.0713
CCATACAA	0.0626
CTCTCCCC	-0.259
TATGAACA	0.0917
AAAACTCG	0.199
ACCCGGGC	-0.0147
CATACGGA	0.303

Sequence	PBM E-score
CATATGCG	-0.0808
GCTTCCCA	-0.179
CTTGGAGA	-0.00672
CTCCAAAG	0.0263
AATATATA	0.325
TATATTAA	0.315
GCATTAAA	0.0763
GGTTATGA	-0.00868
GCTTCGAC	-0.218
GTCCGCAA	0.298
AGTCAGCA	-0.0199
AATAATGT	0.235
GCGGGAGC	-0.162
GCCGGCAA	0.144
CAATATGA	0.181
TACGGAGA	0.32
CACCGTAA	0.0107
AAATGATC	0.105
TCGAGAAA	0.103
AAAATTAT	0.351
CTGGTTCA	-0.0784
AGGAGCTC	-0.18
ACGGATAA	0.103
GTAACGGA	0.329
CCGTCCGA	0.0411

Sequence	PBM E-score
AGAACCAT	0.12
GGAAGAGA	0.0239
GACTGGGC	-0.0754
CTAGATGA	-0.0501
AGATTGAG	0.0927
GGACGGAC	0.285
CGAGTTCA	-0.149
GCAATACA	0.196
GCCTTAAA	0.0657
ATAAGTCC	0.317
TAACTTAA	0.246
ATTTCGAC	0.0327
ATCCCGGG	-0.07
GTCCGCAC	0.247
GAGCTAAA	0.106
CGGGACTC	0.0911
AGTATAAC	0.185
CGAGGAAG	0.0543
GTCCGGTA	0.373
CCGGAACA	0.304
CGATGCTC	0.156
AAGCGCGC	0.105
AGCCCATC	-0.23
AAAAGATG	0.0556
GGAGTTAA	0.337

Sequence	PBM E-score
CATGTATA	0.0763
CGGCCGCC	-0.05
AGGCCCAC	-0.387
AGCGGACG	-0.118
AACAATAC	0.0474
TATCCGAA	0.304
CCGGAGTC	0.484
AGTTTTTA	0.175
TATACTGA	0.292
GGCCGAGA	0.0849
CAGGCCTG	0.0399
CTTCGGGC	-0.277
CCAAAAGG	-0.0868
AGCGGACA	0.107
CTTCGGAC	0.405
GTCCACTA	-0.0452
AGCCGGCG	-0.0364
AAGCCAAC	0.118
TAAACGTA	0.131
TCCGGTAA	0.384
CGCCCGGC	-0.0194
GGTTCGGA	0.423
AAATATAT	0.365
AAAGTAAT	0.204
GTTGAAAA	0.104

Sequence	PBM E-score
CCCAAACA	0.00961
AACCGGAT	0.222
CTGAACAC	-0.0309
AGCCCCAA	-0.358
CGTAATAA	0.0956
CGGGCCCG	0.316
GTCAGGAC	-0.206
CTGGTAAA	0.141
ACTCGGAG	0.399
GTCGGAGA	0.325
AGGAGAAC	-0.0513
TCCGGAAA	0.411
AATTATCC	0.1
CAACGGGA	0.0235
TAATTTAA	0.283
AGCGGAAT	0.0494
GATATACA	0.194
GGAGCGTA	0.0804
CCTACTAC	-0.0856
AGCAGGTC	-0.176
AGCATATA	0.102
GCCCAAAA	-0.0622
AAAAAACA	0.313
ATACAGTG	0.0667
AACCCGTA	-0.0786

Sequence	PBM E-score
GTATAACA	0.215
CTCCGGAG	0.487
AGTCCGGC	0.467
CGTTAAGC	0.125
CCTGATTC	-0.00501
CCGGAAGA	0.312
TATATACA	0.316
GGGACATA	-0.0931
CTCAGTTC	-0.0325
GACTATGC	0.0066
ATTATTTC	0.306
GGGACTTA	-0.0858
ACAAGAAA	0.218
AGATGAGC	-0.0376
AATCGCCA	-0.0545
AACACCGC	-0.0108
GATGAAGC	-0.0232
GTTAGTCA	-0.0461
AGCTATGC	-0.227
AAAAACAA	0.316
CGGACTTA	0.492
CACACCGG	0.0539
CTCCGGAC	0.473
CGTAATGC	0.0921
GATTCCCA	-0.188

Sequence	PBM E-score
CATAACAC	0.0299
TGATCGCA	-0.221
GGCCGATA	-0.152
AGGCCCTG	-0.302
GAAACAAA	0.321
CTCCGGTA	0.413
ATCCGCAC	-0.0365
AAGACTTC	-0.196
ATCCGAAA	0.272
CTCTCGGA	0.32
CTTCCGGC	0.0877
CGCCGGAC	0.275
CGCCGGCC	-0.0583
CCCGGGAA	-0.03
AATATATG	0.242
GCCACTCA	-0.126
CGGAGATA	0.458
CGGACCTA	0.42
CTTGAAAA	0.0874
